# Measured values as given in paper PMC6212833.
# Whole data set: some 2,000 compounds, median “B-score” near -0.0024, cut for the highest 2% near 4. The full list was thinned out, with the highest values kept by preference.
# Tested on: Balamuthia mandrillaris (ATCC PRA-291) trophozoites, axenic culture
# Test: primary screen, b score
# Settings: 20 µM
# Outline: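 Trophozoites (3,000/well) in axenic medium exposed to library drugs at 20 µM in 0.2% DMSO for 72 h; viability by CellTiter Glo luminescence at 2, 4 and 8 h. Controls: vehicle and freeze-thaw amoeba lysate; B-score corrects row, column and edge effects.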
row,SMILES,B-score
1,CCOC(=O)C1=C[C@@H](OC(CC)CC)[C@H](NC(C)=O)[C@@H](N)C1,-0.221
2,Cc1c(-c2cnccn2)ssc1=S,1.58
3,Cc1c(NC(C)C)c(=O)n(-c2ccccc2)n1C,-2.14
4,Cc1c(NC(=O)c2cccnc2)c(=O)n(-c2ccccc2)n1C,12.5
5,Cc1c(N(C)C)c(=O)n(-c2ccccc2)n1C,2.34
6,CNC[C@H](O)[C@@H](O)[C@H](O)[C@H](O)CO [757068-L2],1.95
7,C[C@]1(Cn2ccnn2)C(C(=O)O)N2C(=O)CC2S1(=O)=O (stereo partly drawn),-2.49
8,OC(CCN1CCCCC1)(c1ccccc1)C1CCCCC1 (stereo not drawn),0.407
9,COc1c(N2CCNC(C)C2)c(F)cc2c(=O)c(C(=O)O)cn(C3CC3)c12 (stereo not drawn),0.0884
10,C[C@@H]1CN(c2c(F)c(F)c3c(=O)c(C(=O)O)cn(C4CC4)c3c2F)C[C@H](C)N1,-1.44
11,C[n+]1c2cc(N)ccc2cc2ccc(N)cc21,20.4
12,CC[n+]1c(-c2ccccc2)c2cc(N)ccc2c2ccc(N)cc21,3.74
13,Nc1ccc2cc3ccc(N)cc3nc2c1,1.36
14,O=C(O)/C=C/C(=O)O,0.597
15,CCCCCCCCCCCCCCCC(=O)OC/C=C(C)/C=C/C=C(C)/C=C/C1=C(C)CCCC1(C)C,-0.008
16,O=C(CCCN1CC=C(n2c(O)nc3ccccc32)CC1)c1ccc(F)cc1,-6.32
17,CCCc1cc(C(N)=S)ccn1,3.08
18,O=C(O)[C@H](O)[C@@H](O)[C@H](O)[C@H](O)CO,0.99
19,CCCCOc1ccc(C(=O)CCN2CCCCC2)cc1 [130801-L6],-2.14
20,N=C(N)c1ccc(OCCCCCOc2ccc(C(=N)N)cc2)cc1,15.2
21,CCCCOc1ccc(C(=O)CCN2CCCCC2)cc1 [130801-L5],-1.2
22,CC(C)(O/N=C(\C(=O)N[C@@H]1C(=O)N2C(C(=O)O)=C(C[n+]3ccccc3)CS[C@H]12)c1csc(N)n1)C(=O)O,1.87

row,SMILES,B-score
1,CN[C@H](CC(C)C)C(=O)N[C@H]1C(=O)N[C@@H](CC(N)=O)C(=O)N[C@H]2C(=O)N[C@H]3C(=O)N[C@H](C(=O)N[C@H](C(=O)O)c4cc(O)cc(O)c4-c4cc3ccc4O)[C@H](O)c3ccc(c(Cl)c3)Oc3cc2cc(c3O[C@@H]2O[C@H](CO)[C@@H](O)[C@H](O)[C@H]2O[C@H]2C[C@](C)(N)[C@H](O)[C@H](C)O2)Oc2ccc(cc2Cl)[C@H]1O,-0.857
2,Oc1ccc2c3c1O[C@H]1[C@@H](O)CC[C@@]4(O)[C@@H](C2)N(CC2CCC2)CC[C@]314,0.0386
3,CN1CCC(=C2c3ccccc3Sc3ccccc32)CC1,-1.07
4,CN/C(=C/[N+](=O)[O-])NCCSCc1ccc(CN(C)C)o1,-2.02
5,CN/C(=C\[N+](=O)[O-])NCCSCc1ccc(CN(C)C)o1,14.6
6,CN/C(=C\[N+](=O)[O-])NCCSCc1csc(CN(C)C)n1,-0.177
7,COC(=O)/C=C/C(=O)OC,1.25
8,COc1cc(NS(=O)(=O)c2ccc(N)cc2)ncn1,3.08
9,Nc1ccc(S(=O)(=O)Nc2ccc(Cl)nn2)cc1,1.1
10,COc1ccc(NS(=O)(=O)c2ccc(N)cc2)nn1,4.49
11,CNC[C@H](O)[C@@H](O)[C@H](O)[C@H](O)CO [757068-L1],-0.164
12,Cc1scc2c1N(C(=O)CN1CCN(C)CC1)c1ccccc1NC2=O,-4.76
13,N#Cc1nn(-c2c(Cl)cc(C(F)(F)F)cc2Cl)c(N)c1S(=O)C(F)(F)F (stereo not drawn),0.119
14,OC[C@@H]1CC[C@H](n2cnc3c(O)ncnc32)O1,0.384
15,C#C[C@]1(O)CCC2C3CCC4=CC(=O)CC[C@@H]4C3CCC21CC (stereo partly drawn),-1.87
16,C#C[C@]1(O)CC[C@H]2[C@@H]3CCC4=CC(=O)CC[C@@H]4[C@H]3CC[C@@]21C,5.5
17,C#C[C@]1(O)CCC2C3CCC4=CC(=O)CC[C@@H]4C3CC[C@@]21C (stereo partly drawn),0.0185
18,CO/N=C(\C(=O)N[C@@H]1C(=O)N2C(C(=O)O)=C(CSc3nc(=O)c(=O)[nH]n3C)CS[C@H]12)c1csc(N)n1,-0.496
19,CC(C[N+](C)(C)C)OC(N)=O (stereo not drawn),1.72
20,CC(=O)[C@H]1CCC2C3CC=C4C[C@@H](O)CC[C@]4(C)C3CC[C@@]21C (stereo partly drawn),-1.35
21,N=C(N)c1ccc(N=NNc2ccc(C(=N)N)cc2)cc1,9.37
22,Nc1c2ccccc2nc2ccccc12,-0.407

row,SMILES,B-score
1,CC(=O)c1ccc2c(c1)N(CCCN(C)C)c1ccccc1S2,0.888
2,COc1cc(C(=O)NCCCCCC(=O)O)cc(OC)c1OC,-2.61
3,CC1=C(/C=C/C(C)=C/C=C/C(C)=C\C(=O)O)C(C)(C)CCC1,1.46
4,NC(=O)c1cc[n+](CC2=C(C(=O)O)N3C(=O)[C@@H](NC(=O)Cc4cccs4)[C@H]3SC2)cc1,0.071
5,CCC(C)n1ncn(-c2ccc(N3CCN(c4ccc(OC[C@H]5CO[C@](Cn6cncn6)(c6ccc(Cl)cc6Cl)O5)cc4)CC3)cc2)c1=O (stereo partly drawn),5.45
6,CCC(C)n1ncn(-c2ccc(N3CCN(c4ccc(OCC5COC(Cn6cncn6)(c6ccc(Cl)cc6Cl)O5)cc4)CC3)cc2)c1=O (stereo not drawn),-1.07
7,CC(C)N1CCN(c2ccc(OC[C@H]3CO[C@](Cn4cncn4)(c4ccc(Cl)cc4Cl)O3)cc2)CC1,2.03
8,O=c1[nH]c(=O)c2ccccc2o1,1.88
9,C(=C\c1ccccc1)/CN1CCN(C(c2ccccc2)c2ccccc2)CC1 [255681-L2],0.414
10,Cc1cn[nH]c1 [285621-L4],2.94
11,Cc1cc(-c2ccc(/N=N/c3ccc4c(S(=O)(=O)O)cc(S(=O)(=O)O)c(N)c4c3O)c(C)c2)ccc1/N=N/c1ccc2c(S(=O)(=O)O)cc(S(=O)(=O)O)c(N)c2c1O,11
12,CN(C)CC(c1ccc(O)cc1)C1(O)CCCCC1 (stereo not drawn),-2.24
13,Nc1nc(O)c2nc(CNc3ccc(C(=O)N[C@@H](CCC(=O)O)C(=O)O)cc3)cnc2n1 [131189-L3],-0.599
14,C[N+](C)(C)CCOP(=O)([O-])OP(=O)(O)OC[C@H]1O[C@@H](n2ccc(N)nc2=O)[C@H](O)[C@@H]1O,-1.73
15,CN(C)c1ccc(C(=C2C=CC(=[N+](C)C)C=C2)c2ccc(N(C)C)cc2)cc1,9.22
16,O=C(OOC(=O)c1ccccc1)c1ccccc1,-0.0136
17,CC(C)(C)CC(C)(C)c1cc(Cc2cc(C(C)(C)CC(C)(C)C)cc(-n3nc4ccccc4n3)c2O)c(O)c(-n2nc3ccccc3n2)c1,-1.88
18,Cc1ccc(-c2ncc(Cl)cc2-c2ccc(S(C)(=O)=O)cc2)cn1,2.78
19,Cc1nc2n(c(=O)c1CCN1CCC(c3noc4cc(F)ccc34)CC1)CCC[C@H]2O,0.893
20,OCC(S)CS (stereo not drawn),8.18
21,CC(O)Cn1cnc2c1c(=O)n(C)c(=O)n2C (stereo not drawn),-3.33
22,NS(=O)(=O)c1cc(C2(O)NC(=O)c3ccccc32)ccc1Cl (stereo not drawn),0.358

row,SMILES,B-score
1,O[C@H]1[C@H](O)[C@@H](O)[C@H](O)[C@@H](O)[C@H]1O,-1.95
2,CC(C)/N=C(N)/N=C(\N)Nc1ccc(Cl)cc1 [131550-L2],0.326
3,CC(C)/N=C(N)/N=C(\N)Nc1ccc(Cl)cc1 [131550-L3],-1.38
4,N=C(NCCCCCCNC(=N)NC(=N)Nc1ccc(Cl)cc1)NC(=N)Nc1ccc(Cl)cc1,20.8
5,Cc1cccc(C)c1NC(=O)C(C)N (stereo not drawn),0.0863
6,CC[C@@H](CO)NC(=O)[C@@H]1C=C2c3cccc4c3c(cn4C)C[C@H]2N(C)C1 [756841-L1],0.825
7,CC(=O)Oc1cc2c(s1)CCN([C@H](C(=O)C1CC1)c1ccccc1F)C2,0.0184
8,CN[C@@H]1[C@@H](O[C@H]2O[C@H](CO)[C@@H](N)[C@H](O)[C@H]2O)O[C@H]2C[C@@H](N)[C@H](O[C@H]3[C@H](O)[C@@H](O)[C@H](N)C[C@@H]3N)O[C@@H]2[C@@H]1O,-1.36
9,O=C(O)c1ccccc1-c1c2cc(I)c(=O)c(I)c-2oc2c(I)c(O)c(I)cc12,14.8
10,N[C@@H]1[C@H]2CN(c3nc4c(cc3F)c(=O)c(C(=O)O)cn4-c3ccc(F)cc3F)C[C@@H]12,-1.05
11,C#C[C@]1(O)CCC2C3CCc4cc(OC)ccc4C3CC[C@@]21C (stereo partly drawn),-0.0352
12,COc1cc2c(cc1OC)C(=O)C(CC1CCN(Cc3ccccc3)CC1)C2 (stereo not drawn),-0.41
13,c1ccc2c(c1)Nc1ccccc1S2,0.971
14,CC(=O)N[C@@H]1[C@@H](C(O)[C@H](O)CO)O[C@](O)(C(=O)O)C[C@@H]1O (stereo partly drawn),-1.13
15,Cc1nc(Nc2ncc(C(=O)Nc3c(C)cccc3Cl)s2)cc(N2CCN(CCO)CC2)n1 [756746-L2],1.19
16,Cc1nc(Nc2ncc(C(=O)Nc3c(C)cccc3Cl)s2)cc(N2CCN(CCO)CC2)n1 [756746-L1],8.3
17,C[C@H]1O[C@@H](O[C@H]2[C@@H](O)C[C@H](O[C@H]3[C@@H](O)C[C@H](O[C@H]4CC[C@@]5(C)[C@H](CC[C@@H]6[C@@H]5CC[C@]5(C)[C@@H](C7=CC(=O)OC7)CC[C@]65O)C4)O[C@@H]3C)O[C@@H]2C)C[C@H](O)[C@@H]1O,-0.38
18,CC(=O)Oc1ccccc1C(=O)Nc1ncc([N+](=O)[O-])s1,-0.287
19,C[C@]12CC[C@H](O)CC1=CCC1C2CC[C@]2(C)C(=O)CC[C@@H]12 (stereo partly drawn),0.449
20,C=C1CC2C(CC[C@]3(C)C(=O)CCC23)[C@@]2(C)C=CC(=O)C=C12 (stereo partly drawn),-0.0158
21,C=C1C[C@@H]2[C@H](CC[C@]3(C)C(=O)CC[C@@H]23)[C@@]2(C)C=CC(=O)C=C12,7.82
